Reference: the supplement of paper PMC10849652
The full data set covers some 8,800 targets. This sample favours those with a hit. About 0.5% of all pairs of compound and target were hits. Unmarked numbers belong to inactive results.

These targets were tested with CN1CCN(CCOc2cc(OC3CCOCC3)c3c(Nc4c(Cl)ccc5c4OCO5)ncnc3c2)CC1 [saracatinib] (assay: log2 fold change, soluble protein after heating vs DMSO (PISA); higher = thermal stabilisation; K562 lysate, 10 uM; active = over 0.2 and 3.5 SD of the protein, either way, in both replicates (recomputed)).
Method in brief: (§1)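 A 30 min treatment with 10 μM compound was applied to crude K562 extract at 1 mg/mL protein in PBS pH 7.4 with 1 mM MgCl2. Heating for 3 min spanned 48°C-58°C, after which aliquots were pooled, adjusted to 0.5% NP-40 at 4°C and spun at 21,000xg for 90 min. TMTpro 16plex LC-MS/MS of the supernatant, with channel sums equalised, gave values recorded as log-two fold change in thermal stability against solvent controls, from duplicates.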

Sequence of UniProt Q9ULR0 (Q9ULR0 whole entry, looked up): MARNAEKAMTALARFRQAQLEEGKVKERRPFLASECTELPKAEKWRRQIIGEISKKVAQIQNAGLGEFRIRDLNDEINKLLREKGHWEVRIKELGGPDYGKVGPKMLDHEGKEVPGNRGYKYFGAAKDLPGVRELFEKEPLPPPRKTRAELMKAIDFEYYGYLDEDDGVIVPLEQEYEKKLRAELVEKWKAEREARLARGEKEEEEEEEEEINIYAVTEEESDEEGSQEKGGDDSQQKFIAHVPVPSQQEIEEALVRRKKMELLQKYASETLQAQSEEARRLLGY
Sequence of UniProt P04792 (P04792 whole entry, looked up): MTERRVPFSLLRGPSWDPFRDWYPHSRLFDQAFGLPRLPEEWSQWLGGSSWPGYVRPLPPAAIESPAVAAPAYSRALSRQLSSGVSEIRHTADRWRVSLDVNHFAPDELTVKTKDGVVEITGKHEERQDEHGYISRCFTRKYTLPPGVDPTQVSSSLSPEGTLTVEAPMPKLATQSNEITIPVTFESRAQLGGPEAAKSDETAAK
Sequence of UniProt Q6AI08 (Q6AI08 whole entry, looked up): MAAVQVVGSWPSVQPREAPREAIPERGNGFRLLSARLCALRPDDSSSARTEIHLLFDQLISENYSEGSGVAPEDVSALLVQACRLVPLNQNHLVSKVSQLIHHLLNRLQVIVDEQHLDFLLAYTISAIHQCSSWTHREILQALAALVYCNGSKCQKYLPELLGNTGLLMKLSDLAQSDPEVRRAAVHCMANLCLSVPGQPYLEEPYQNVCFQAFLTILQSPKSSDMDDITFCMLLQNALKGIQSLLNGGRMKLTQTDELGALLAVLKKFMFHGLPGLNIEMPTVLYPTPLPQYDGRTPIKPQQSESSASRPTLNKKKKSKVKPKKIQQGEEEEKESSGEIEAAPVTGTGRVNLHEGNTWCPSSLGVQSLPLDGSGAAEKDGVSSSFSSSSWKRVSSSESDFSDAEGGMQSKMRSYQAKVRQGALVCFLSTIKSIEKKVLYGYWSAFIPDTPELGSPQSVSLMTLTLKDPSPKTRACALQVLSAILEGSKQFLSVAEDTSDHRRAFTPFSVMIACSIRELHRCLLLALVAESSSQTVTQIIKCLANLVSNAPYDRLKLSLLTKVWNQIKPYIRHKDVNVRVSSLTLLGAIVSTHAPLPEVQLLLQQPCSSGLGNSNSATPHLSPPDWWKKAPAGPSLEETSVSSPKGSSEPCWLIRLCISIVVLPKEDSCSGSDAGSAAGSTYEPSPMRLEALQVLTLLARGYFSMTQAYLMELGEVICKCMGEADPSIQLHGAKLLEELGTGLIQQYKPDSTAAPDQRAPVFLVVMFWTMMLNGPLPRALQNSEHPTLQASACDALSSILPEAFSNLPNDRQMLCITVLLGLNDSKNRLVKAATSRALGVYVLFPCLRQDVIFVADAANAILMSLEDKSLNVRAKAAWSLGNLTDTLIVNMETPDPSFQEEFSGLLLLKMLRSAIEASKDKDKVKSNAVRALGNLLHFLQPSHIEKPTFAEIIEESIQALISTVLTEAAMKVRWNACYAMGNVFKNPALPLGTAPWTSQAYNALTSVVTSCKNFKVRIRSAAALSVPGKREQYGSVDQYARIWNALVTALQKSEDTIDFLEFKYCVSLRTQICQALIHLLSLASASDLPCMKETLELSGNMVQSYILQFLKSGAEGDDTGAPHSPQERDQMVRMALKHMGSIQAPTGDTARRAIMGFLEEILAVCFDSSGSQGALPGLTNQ
Sequence of UniProt Q9BUE6 (Q9BUE6 whole entry, looked up): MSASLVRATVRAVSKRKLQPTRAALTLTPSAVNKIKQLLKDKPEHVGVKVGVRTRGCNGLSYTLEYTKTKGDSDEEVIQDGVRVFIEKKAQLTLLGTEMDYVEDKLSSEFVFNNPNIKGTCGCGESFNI
Sequence of UniProt Q68E01 (Q68E01 whole entry, looked up): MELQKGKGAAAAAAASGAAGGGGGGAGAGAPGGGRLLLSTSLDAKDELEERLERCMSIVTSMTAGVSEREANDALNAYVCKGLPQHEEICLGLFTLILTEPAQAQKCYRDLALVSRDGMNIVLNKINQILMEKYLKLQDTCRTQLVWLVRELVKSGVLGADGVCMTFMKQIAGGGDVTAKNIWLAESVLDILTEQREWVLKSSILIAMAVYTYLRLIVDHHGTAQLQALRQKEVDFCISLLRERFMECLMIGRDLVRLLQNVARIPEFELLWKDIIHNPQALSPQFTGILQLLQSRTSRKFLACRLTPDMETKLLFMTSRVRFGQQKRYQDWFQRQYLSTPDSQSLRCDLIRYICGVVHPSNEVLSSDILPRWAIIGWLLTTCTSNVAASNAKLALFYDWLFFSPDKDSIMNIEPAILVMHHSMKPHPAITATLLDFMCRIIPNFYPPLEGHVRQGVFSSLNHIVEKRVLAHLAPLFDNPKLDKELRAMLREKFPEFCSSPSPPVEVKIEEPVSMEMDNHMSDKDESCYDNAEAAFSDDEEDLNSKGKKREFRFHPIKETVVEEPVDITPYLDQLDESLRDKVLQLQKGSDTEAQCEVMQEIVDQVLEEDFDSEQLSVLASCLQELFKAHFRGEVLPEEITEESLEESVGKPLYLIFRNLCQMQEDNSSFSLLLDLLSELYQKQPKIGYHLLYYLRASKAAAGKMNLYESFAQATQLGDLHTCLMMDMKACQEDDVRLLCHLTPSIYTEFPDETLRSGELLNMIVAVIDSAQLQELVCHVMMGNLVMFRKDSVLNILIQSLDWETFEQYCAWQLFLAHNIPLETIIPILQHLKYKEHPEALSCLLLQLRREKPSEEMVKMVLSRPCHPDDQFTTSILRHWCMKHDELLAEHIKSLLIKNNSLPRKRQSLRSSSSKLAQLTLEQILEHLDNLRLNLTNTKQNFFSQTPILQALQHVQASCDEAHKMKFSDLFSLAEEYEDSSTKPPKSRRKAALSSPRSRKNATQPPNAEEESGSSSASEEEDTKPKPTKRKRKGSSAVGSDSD
Sequence of UniProt O15357 (O15357 whole entry, looked up): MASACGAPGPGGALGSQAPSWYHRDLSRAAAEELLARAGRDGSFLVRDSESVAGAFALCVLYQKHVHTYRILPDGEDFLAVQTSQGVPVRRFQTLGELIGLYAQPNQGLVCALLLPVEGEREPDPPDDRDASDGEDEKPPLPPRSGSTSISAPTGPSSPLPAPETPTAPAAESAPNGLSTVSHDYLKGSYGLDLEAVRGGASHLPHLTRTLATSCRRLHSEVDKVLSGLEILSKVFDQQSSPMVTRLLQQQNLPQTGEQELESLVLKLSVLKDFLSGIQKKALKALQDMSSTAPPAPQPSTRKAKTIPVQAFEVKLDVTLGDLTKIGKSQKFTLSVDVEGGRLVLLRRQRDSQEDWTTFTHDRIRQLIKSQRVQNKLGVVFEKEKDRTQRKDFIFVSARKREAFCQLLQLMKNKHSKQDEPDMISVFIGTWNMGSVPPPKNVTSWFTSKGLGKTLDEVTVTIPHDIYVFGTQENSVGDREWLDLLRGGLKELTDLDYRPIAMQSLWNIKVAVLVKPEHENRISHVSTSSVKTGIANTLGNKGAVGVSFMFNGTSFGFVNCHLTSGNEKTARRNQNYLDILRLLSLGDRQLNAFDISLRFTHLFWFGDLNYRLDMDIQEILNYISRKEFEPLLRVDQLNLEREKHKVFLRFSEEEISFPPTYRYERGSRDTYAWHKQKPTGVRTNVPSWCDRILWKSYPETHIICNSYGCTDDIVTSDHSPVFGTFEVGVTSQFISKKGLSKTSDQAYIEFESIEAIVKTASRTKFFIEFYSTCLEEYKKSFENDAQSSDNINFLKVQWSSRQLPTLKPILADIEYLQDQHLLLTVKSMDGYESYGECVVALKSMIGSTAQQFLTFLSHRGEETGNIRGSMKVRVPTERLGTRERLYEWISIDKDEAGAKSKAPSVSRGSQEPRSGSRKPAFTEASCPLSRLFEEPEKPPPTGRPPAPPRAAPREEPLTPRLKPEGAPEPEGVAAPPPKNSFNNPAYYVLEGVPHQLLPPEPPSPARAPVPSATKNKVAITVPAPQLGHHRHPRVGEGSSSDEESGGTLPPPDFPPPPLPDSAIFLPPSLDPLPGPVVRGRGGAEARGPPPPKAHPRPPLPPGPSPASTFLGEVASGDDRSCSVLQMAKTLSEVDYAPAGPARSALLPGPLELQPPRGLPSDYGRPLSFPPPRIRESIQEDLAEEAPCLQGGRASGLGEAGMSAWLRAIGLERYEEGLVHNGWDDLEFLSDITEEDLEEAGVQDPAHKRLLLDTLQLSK
Sequence of UniProt Q8NEC7 (Q8NEC7 whole entry, looked up): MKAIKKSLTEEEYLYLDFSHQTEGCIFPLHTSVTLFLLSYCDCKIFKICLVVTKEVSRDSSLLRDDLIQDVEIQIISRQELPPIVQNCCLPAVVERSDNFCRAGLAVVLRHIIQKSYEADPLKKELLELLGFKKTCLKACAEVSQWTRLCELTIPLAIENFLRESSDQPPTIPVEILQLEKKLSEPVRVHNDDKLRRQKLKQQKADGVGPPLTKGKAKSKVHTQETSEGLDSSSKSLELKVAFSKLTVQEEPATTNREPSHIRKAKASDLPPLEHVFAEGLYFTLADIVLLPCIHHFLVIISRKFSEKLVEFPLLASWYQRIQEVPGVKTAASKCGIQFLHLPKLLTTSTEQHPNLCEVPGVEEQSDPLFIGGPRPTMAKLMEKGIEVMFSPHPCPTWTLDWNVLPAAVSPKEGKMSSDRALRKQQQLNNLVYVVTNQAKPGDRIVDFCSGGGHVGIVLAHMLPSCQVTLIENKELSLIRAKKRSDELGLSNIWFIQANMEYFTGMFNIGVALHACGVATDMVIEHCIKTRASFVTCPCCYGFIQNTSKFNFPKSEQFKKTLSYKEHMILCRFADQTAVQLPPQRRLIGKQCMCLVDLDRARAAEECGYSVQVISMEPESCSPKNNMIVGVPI
Sequence of UniProt Q9H6K1 (Q9H6K1 whole entry, looked up): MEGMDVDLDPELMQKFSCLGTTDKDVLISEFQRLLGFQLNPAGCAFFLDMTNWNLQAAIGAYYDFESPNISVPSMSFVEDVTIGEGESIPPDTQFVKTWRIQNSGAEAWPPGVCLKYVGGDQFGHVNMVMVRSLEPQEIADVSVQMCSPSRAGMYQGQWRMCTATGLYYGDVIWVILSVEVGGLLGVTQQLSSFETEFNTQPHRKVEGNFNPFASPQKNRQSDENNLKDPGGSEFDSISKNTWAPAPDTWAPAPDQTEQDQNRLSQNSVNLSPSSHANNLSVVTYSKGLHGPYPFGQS

Row | Target | log2 fold change
1 | HDAC3 (UniProt O15379) | -0.04
2 | GTF3C5 isoform 3 (UniProt Q9Y5Q8) | 0.031
3 | ISY1 isoform 1 (UniProt Q9ULR0) | 0.026
4 | HEATR6 (UniProt Q6AI08) | -0.007
5 | H4C1 (UniProt P62805) | -0.094
6 | ILRUN (UniProt Q9H6K1) | 0.024
7 | ISCA1 isoform 2 (UniProt Q9BUE6) | 0.028
8 | KDM5B isoform 2 (UniProt Q9UGL1) | -0.113
9 | INTS3 (UniProt Q68E01) | 0.049
10 | GSTCD (UniProt Q8NEC7) | 0.034
11 | HSPB1 (UniProt P04792) | 0.024
12 | INPPL1 (UniProt O15357) | 0.005

These targets were tested with CN1CCN(c2nc(C3=C(c4c[nH]c5ccccc45)C(=O)NC3=O)c3ccccc3n2)CC1 [sotrastaurin] in the same assay as above.
Method in brief: as §1

Row | Target | log2 fold change
13 | GLYR1 (UniProt Q49A26) | 0.064
14 | HMGCS1 (UniProt Q01581) | -0.014
15 | GSTM4 (UniProt Q03013) | -0.05
16 | KARS1 (UniProt Q15046) | 0.004
17 | GTF2H4 (UniProt Q92759) | 0.034
18 | HAUS7 isoform 2 (UniProt Q99871) | -0.025
19 | GSE1 (UniProt Q14687) | 0.049
20 | INTS10 (UniProt Q9NVR2) | 0.023
21 | GMDS (UniProt O60547) | 0.019
22 | HDHD5 (UniProt Q9BXW7) | 0.05
23 | GLUD2 (UniProt P49448) | -0.039
24 | ILKAP (UniProt Q9H0C8) | 0.021
25 | HSPA14 (UniProt Q0VDF9) | 0.039
26 | GLUL (UniProt P15104) | 0.016
27 | GSK3A (UniProt P49840) | 0.535 (active)
28 | GRK6 isoform 2 (UniProt P43250) | -0.001
29 | GRK2 (UniProt P25098) | 0.01
30 | KDM5C (UniProt P41229) | 0.019

Row | Target | log2 fold change
31 | ILK (UniProt Q13418) | -0.002
32 | HLTF (UniProt Q14527) | 0.017
33 | INTS7 (UniProt Q9NVH2) | -0.057
34 | ICAM2 (UniProt P13598) | -0.035
35 | HSP90AA4P (UniProt Q58FG1) | 0.033
36 | HMGB2 (UniProt P26583) | -0.04
37 | HDAC3 (UniProt O15379) | -0.006
38 | GTF3C5 isoform 3 (UniProt Q9Y5Q8) | -0.033
39 | ISY1 isoform 1 (UniProt Q9ULR0) | 0.032
40 | HEATR6 (UniProt Q6AI08) | 0.064
41 | H4C1 (UniProt P62805) | -0.059
42 | ILRUN (UniProt Q9H6K1) | -0.003
43 | ISCA1 isoform 2 (UniProt Q9BUE6) | 0.021
44 | KDM5B isoform 2 (UniProt Q9UGL1) | -0.136
45 | INTS3 (UniProt Q68E01) | 0.015
46 | GSTCD (UniProt Q8NEC7) | 0.037
47 | HSPB1 (UniProt P04792) | 0.005
48 | INPPL1 (UniProt O15357) | 0.019
